Hit rate of the full screen: of about 350,000 compounds, about 31,000 (8.9%) were called active. Where a call stands in place of a potency, no number is given. Another 15% or so got no clear call; they are omitted. The sample as a whole holds a higher share of actives than the screen did. Unmarked numbers belong to inactive results. Calls follow the shape of the dose curve; as a rule, active = well fitted inhibition curve with a large enough effect; inconclusive = small, poorly fitted or top-dose-only effect; inactive = no such curve, though single readings can be large or run the other way.
Potency is read from the fitted curve at half-maximal effect.

The target of the assay is Histone-lysine N-methyltransferase EHMT2 (Homo sapiens) (UniProt Q96KQ7). In words: qHTS Assay for Inhibitors of Histone Lysine Methyltransferase G9a. Also: nearly all actives have a fitted effect of over 75% in size. Particulars: G9a H3K9 monomethylation, AlphaScreen, 2 h; series mostly up to 59 µM. An outline of the steps: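 Signal arises when biotinylated H3K9 peptide, once monomethylated, bridges streptavidin donor and antibody-captured acceptor beads. Enzyme at 20 nM was preincubated 15 min with test compounds; peptide 500 nM and SAM 20 uM then reacted for 2 h.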
Chain of Histone-lysine N-methyltransferase EHMT2 (Homo sapiens) (Q96KQ7 913-1193 limits assumed): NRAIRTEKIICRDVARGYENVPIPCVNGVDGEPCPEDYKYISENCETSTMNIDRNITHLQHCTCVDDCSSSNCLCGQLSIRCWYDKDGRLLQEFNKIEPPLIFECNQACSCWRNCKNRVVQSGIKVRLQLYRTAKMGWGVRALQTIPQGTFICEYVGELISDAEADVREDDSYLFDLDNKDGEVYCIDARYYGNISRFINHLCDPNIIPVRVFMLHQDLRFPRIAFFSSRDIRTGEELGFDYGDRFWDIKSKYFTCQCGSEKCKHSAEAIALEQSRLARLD
On the technique in general: qHTS replaces the single test concentration by a dilution series.
Consider `Cn1c2ccccc2c2cc(/C=C(\NC(=O)c3ccccc3)C(=O)NCC(=O)O)ccc21`, for which the Potency was 50.1 µM (active).

Take `CCOc1ccc(CNC(=O)c2ccc3c(c2)nnn3C2CCCC2)cc1`: the Potency entry was “inactive”.

As to `Cc1csc(=Nc2ccccc2)n1CCO`, the Potency is 28.2 µM (active).

Consider `CC(=O)Nc1ccc(S(=O)(=O)N2CCn3cccc3C2C)cc1` (configuration not stated), for which the activity, negative = inhibition was -104% [at 12.7 µM].

For the molecule `Cc1cc(OCC(=O)Nc2ncn[nH]2)c(C)c(C)c1Br`, the Potency result is “inactive”.

Turning to `CC(C)(C)OC(=O)N[C@H](C(=O)OC(C)(C)C)c1ccc(Br)cc1`, the activity, negative = inhibition is 2.34% [at 0.501 µM].

Consider `Cc1ccccc1C(=O)NCC(c1ccco1)N1CCc2ccccc21` (configuration not stated), for which the activity, negative = inhibition is 12% [at 2.33 µM].

Take `Oc1ccccc1/C=N/n1c(-c2cccs2)n[nH]c1=S`: the Potency was 1.58 µM (active).

Turning to `C/C(=N\NC(=S)NCc1ccccc1)c1ccc(Cl)cc1`, the Potency entry is “inactive”.

In the case of `COc1cc(C(c2c(NC(=O)c3ccco3)sc(C)c2C)N2CCOCC2)cc(OC)c1OC` (configuration not stated), the Potency was 50.1 µM (active).

In the case of `COc1ccc(Nc2nnc(C)c3ccccc23)cc1`, the Potency entry was “inactive”.

For `Cc1cccc(NC(=O)Cn2c(=O)n(CCC(C)C)c(=O)c3cccnc32)c1`, the Potency result was “inactive”.

Regarding `O=C(CN1CCN(S(=O)(=O)/C=C/c2ccccc2)CC1)NC(=O)NCc1ccco1`, the Potency was 20 µM (active).

Take `CCN(C(=O)c1cc([N+](=O)[O-])ccc1NCc1cccnc1)c1ccccc1`: the Potency entry is “inactive”.

For `CCN(Cc1ccccc1)S(=O)(=O)c1ccc2c(c1)CCCN2C(C)=O`, the Potency result was “inactive”.

In the case of `O=C(O)/C=C/c1ccc(OCCCF)cc1`, the Potency entry was “inactive”.

In the case of `CCNC(=S)N1CCN(CCN=CC2=C(O)CC(C)(C)CC2=O)CC1`, the Potency entry is “inactive”.

As to `CC(OC(=O)CNC(=O)c1ccco1)C(=O)Nc1ccc(Cl)cn1` (configuration not stated), the Potency entry is “inactive”.

As to `O=C(CNS(=O)(=O)c1ccc2ccccc2c1)Nc1ccc(F)c(F)c1F`, the activity, negative = inhibition was 2.41% [at 12.7 µM].

As for `O=S(=O)(NC1CCCCC1N1CCN(c2ccccc2F)CC1)c1ccccc1` (configuration not stated), the Potency entry was “inactive”.

Consider `CCCc1cc(=O)[nH]c(SCC(=O)Nc2sc3c(c2C#N)CCCC3)n1`, for which the Potency result is “inactive”.

For the molecule `CCCCNC(=O)c1ccc(-n2c(=S)[nH]c3ccccc3c2=O)cc1`, the Potency result is “inactive”.

As for `CC(C)CNC(=S)NNC(=O)c1nn(C)cc1Cl`, the Potency entry is “inactive”.

In the case of `Cn1cc(S(=O)(=O)N2CCCCCC2)cc1C(=O)N1CCN(c2ccc(F)cc2)CC1`, the Potency entry is “inactive”.

As to `COc1cccc(-c2nc(CS(=O)CC(=O)NCc3ccc(F)cc3)c(C)o2)c1` (configuration not stated), the Potency result is “inactive”.

As for `O=S(=O)(NCC(c1ccco1)N1CCOCC1)c1cc(F)ccc1F` (configuration not stated), the Potency entry is “inactive”.

As to `COC(=O)/C=C\C(=O)Nc1cccc([N+](=O)[O-])c1`, the Potency was 1.41 µM (active).

Regarding `CC(=O)Nc1ccc(NC(=O)CSc2nnc3c4cc(Br)ccc4n(C)c3n2)cc1`, the Potency result was “inactive”.

Take `CN=C1S/C(=C\c2ccc(Sc3ccc(Cl)cc3)o2)C(=O)N1C`: the Potency entry is “inactive”.

On to `CN(C)c1ccc(/C=C2\NC(=S)N(Cc3ccccc3)C2=O)cc1`, for which the Potency result is “inactive”.

Turning to `O=C(Nc1ccc(Br)cc1)c1cc2nc(-c3ccccc3)cc(-c3ccccc3)n2n1`, the Potency result is “inactive”.

With `Cc1ccc(CNC(=O)CCc2c(C)nc3nc(CNC(=O)OC(C)(C)C)nn3c2C)cc1`, the Potency entry was “inactive”.

Turning to `CCOc1ccc(Nc2oc(/C=C/c3ccc(F)cc3)nc2C#N)cc1`, the Potency entry was “inactive”.

With `Cc1ccc(C(=O)NC(=S)NCCN2CCOCC2)cc1`, the Potency entry is “inactive”.

On to `Cc1nc2ccc(C(=O)O)cc2[nH]1`, for which the Potency is 70.8 µM (active).

As for `Cc1ccc(NC(=O)C(c2ccccc2)N2CCN(C(=O)c3ccco3)CC2)cc1` (configuration not stated), the activity, negative = inhibition is -37.3% [at 12.7 µM].

On to `COc1cc(/C=N/O)ccc1OCc1ccc([N+](=O)[O-])cc1`, for which the Potency result was “inactive”.

On to `CCc1c(C)nc(N)n2c(SCC(=O)NC3CCCCC3)nnc12`, for which the Potency result is “inactive”.

For the molecule `CCOC(=O)c1c(C)[nH]c(C)c1S(=O)(=O)N1CCC(C(=O)Nc2ccc(C)c(Cl)c2)CC1`, the Potency entry is “inactive”.

As for `CCn1c(=O)n(CC)c2cc(N3CCCC3)c(NC(=O)c3ccccc3Br)cc21`, the Potency was 44.7 µM (active).

With `O=S(=O)(c1ccc(Br)cc1)c1nnn2c1nc(NC1CCCCCC1)c1sccc12`, the Potency entry was “inactive”.

`O=C(O)c1cccc2c1C(=O)N(C1CCCC1)C2`: the Potency entry was “inactive”.

As to `COc1cc(C(=O)N2CCN(C(=O)COc3cccc(C)c3)CC2)cc(OC)c1OC`, the Potency entry was “inactive”.

Regarding `O=C(Nc1ccc(NC(=O)c2ccc3c(c2)OCO3)cc1)c1cccc(Cl)c1`, the activity, negative = inhibition was 0.511% [at 12.7 µM].

Turning to `CCCn1c(=S)[nH]c2ccc(C(F)(F)F)cc21`, the Potency is 11.2 µM (active).

In the case of `COc1cccc(-n2ccn(CC(=O)NCc3ccc(C)cc3)c(=O)c2=O)c1`, the Potency result is “inactive”.

Regarding `Cc1cccc(OCCC(=O)Nc2cc(S(=O)(=O)N3CCCCC3)ccc2N2CCOCC2)c1`, the Potency entry was “inactive”.

As to `c1ccc(-c2oc3ncnc(N4CCOCC4)c3c2-c2ccccc2)cc1`, the activity, negative = inhibition was -7.86% [at 12.7 µM].

`CCOc1ccc(NC(=O)CCc2c(C)nn(-c3ccc(N4CCCC4)nn3)c2C)cc1`: the Potency result is “inactive”.

For `CCN1CCC2(CC1)N=C(c1ccc(F)cc1)C(=S)N2C(=O)c1ccc(C)cc1`, the Potency was 10 µM (active).

Consider `Cc1ccc(C)c(Cn2c(C(=O)O)c(CNCc3cccs3)c3ccccc32)c1`, for which the Potency entry is “inactive”.

On to `Cc1cccc(C)c1OCCN1CCOCC1`, for which the Potency was 11.2 µM (active).

In the case of `COc1ccc(CNS(=O)(=O)c2cc3c4c(c2)CCN4C(=O)CC3)cc1`, the Potency result is “inactive”.

On to `O=C(c1ccncc1)N1CCN(S(=O)(=O)c2cccc([N+](=O)[O-])c2)CC1`, for which the activity, negative = inhibition is 14.7% [at 102 µM].

In the case of `COc1cc(NC(=O)c2nn(-c3ccc(C)cc3)c(=O)c3c2c2ccccc2n3C)cc(OC)c1OC`, the Potency entry was “inactive”.

As for `Cc1ccccc1C(=O)NC(=S)Nc1ccc(N2CCN(C(=O)c3ccccc3)CC2)cc1`, the Potency entry is “inactive”.

In the case of `N#CC1=C(N)Oc2c(sc3ccccc23)C1c1ccco1` (configuration not stated), the Potency was 39.8 µM (active).

For the molecule `CCOC(=O)c1c(NC(=O)CSc2nnc(C)c(=O)[nH]2)sc2c1CCC2`, the Potency result is “inactive”.

Take `CC1=CC(C)(C)NC(=S)N1c1ccccc1`: the Potency entry was “inactive”.

As to `CCN(c1ccccc1)S(=O)(=O)c1cc(C(=O)NCc2ccccn2)ccc1C`, the activity, negative = inhibition is 26.1% [at 102 µM].

Consider `Cc1c(Cl)cccc1NC(=O)C1CCCN(c2ncnc3onc(C)c23)C1` (configuration not stated), for which the Potency result is “inactive”.

`COC(=O)c1ccc(NC(=O)CSc2nnc(-c3ccncc3)n2C)cc1`: the activity, negative = inhibition is 0.0579% [at 102 µM].

As to `CSc1ccc(CCNC(=O)c2ccc3c(c2)nc2n3CCOC2)cc1`, the Potency result is “inactive”.

In the case of `COc1ccc(OC)c(C(c2nnnn2C(C)(C)C)N2CCc3ccccc3C2)c1` (configuration not stated), the Potency is 50.1 µM (active).

For `CCn1c2ccccc2c2cc(NC(=S)N3CCOCC3)ccc21`, the activity, negative = inhibition was 7.32% [at 12.7 µM].

As to `CCc1ccc(-n2nnc(-c3nc(-c4ccccc4)no3)c2C)cc1`, the Potency result is “inactive”.

As for `O=C(Nc1cn(-c2ccccc2)nc1-c1ccccc1)c1ccccc1`, the Potency result is “inactive”.

Turning to `COc1cc(/C=N\Nc2nc(-c3cccs3)c(NC(C)=O)s2)ccc1O`, the Potency is 11.2 µM (active).

Take `Cc1c(C)n2c(SCC(=O)N3CCCC3)nnc2[nH]c1=O`: the Potency entry is “inactive”.

`CCOc1ccc(/C=N/Nc2nncc(-c3ccccc3)n2)cc1OC`: the Potency result is “inactive”.

As to `CSc1nnc(-c2ccncc2)n1CCCN1CCCC1=O`, the Potency was 50.1 µM (active).

Regarding `O=S(=O)(c1ccc(C2CCCCC2)cc1)N1CCN(c2ccc(Cl)c(Cl)c2)CC1`, the Potency result is “inactive”.

In the case of `Brc1ccccc1/C=N/Nc1nc2ccccc2o1`, the Potency result is “inactive”.

In the case of `COc1cc2ccccc2cc1C(=O)N(CCN(C)C)c1nc2c(F)cccc2s1`, the Potency is 44.7 µM (active).

On to `CCCc1nc2c([nH]1)C(c1cccnc1)C(C#N)=C(N)O2` (configuration not stated), for which the Potency result is “inactive”.

Regarding `O=C(CSc1nnc(-c2ccccc2F)o1)Nc1cccc(C(F)(F)F)c1`, the Potency entry is “inactive”.

Regarding `COc1ccc(OC)c(-n2cc3c(=O)n(C)c(=O)n(C)c3c2)c1`, the Potency was 50.1 µM (active).

Take `Cc1ccc(NC(=O)c2cc3cc(C)ccc3n2C)cc1`: the Potency result is “inactive”.

Take `Cc1ccc(NC(=O)CN(C)C(=O)c2cccc(S(=O)(=O)N3CCCC3)c2)cc1`: the Potency entry was “inactive”.

Regarding `Cc1ccc(CCCOC(=O)C[N+]2(C)CCCC2)cc1`, the Potency is 15.8 µM (active).

As to `COc1ccnc2c1c(=O)n(Cc1cccc(F)c1)c(=O)n2C`, the Potency result was “inactive”.

On to `Cc1ccc(Cl)cc1N(C)C(=O)C1CCCN(c2ncnc3onc(-c4ccc(F)cc4)c23)C1` (configuration not stated), for which the Potency entry was “inactive”.

On to `Cc1ccc(NC(=O)c2cc(S(=O)(=O)NCCC3=CCCCC3)ccc2F)cc1C`, for which the Potency result is “inactive”.

Regarding `Oc1ccc(C2Nc3cccc4cccc(c34)N2)cc1`, the Potency is 25.1 µM (active).

Turning to `COCCNCCOCCOc1cccc(OC)c1`, the Potency result is “inactive”.

As to `CNc1ccc([N+](=O)[O-])cc1C(=O)O`, the Potency entry was “inactive”.

With `C=CCNC(=S)NNC(=O)c1ccc(Br)o1`, the Potency entry was “inactive”.

For `CCCCOc1ccc(CNC(=O)c2ccc3c(c2)N(C)C(=O)C2CCCCN32)cc1` (configuration not stated), the Potency result was “inactive”.

Regarding `CCN1CCN(C2CCCCC2NS(=O)(=O)c2ccc(Cl)cc2)CC1` (configuration not stated), the Potency result was “inactive”.

With `CC(=O)N1c2ccc(S(=O)(=O)N3CCCCCC3)cc2CC1C(=O)NCc1ccccc1C` (configuration not stated), the Potency result was “inactive”.

Turning to `O=C(/C=C/c1ccco1)Nc1cccc(-c2nc3ccccc3[nH]2)c1`, the Potency is 25.1 µM (active).

On to `Cc1ccc(NC(=O)CCCNC(=O)c2ccc(Cl)cc2)cc1S(=O)(=O)N1CCCCC1`, for which the Potency result is “inactive”.

`CCOC(=O)N1CCN(Cc2nc(N)nc(Nc3ccc(C)cc3)n2)CC1`: the activity, negative = inhibition is -23.8% [at 2.33 µM].

For the molecule `O=C(NCc1cccc(Cl)c1)C1=CC=CN2CCS(=O)(=O)N=C12`, the activity, negative = inhibition is -59.1% [at 12.7 µM].

As to `O=C(O)c1c(CNCc2cccc(F)c2)c2ccccc2n1Cc1ccccc1`, the Potency result is “inactive”.

Turning to `CCc1nn(CC(=O)Nc2cccc(C)c2C)c(=O)c2cc3sccc3n12`, the Potency result is “inactive”.

As for `COC(=O)c1cccc(NC(=O)CN2CCC(NC(=O)c3cc(OC)c(OC)c(OC)c3)CC2)c1`, the Potency entry is “inactive”.
